# Reference: PubChem BioAssay (NCI)
# Compounds without any hit were thinned out: in the full panel of roughly 79,000, 15% have a hit. A number with no mark means an inactive call. Calls of active or inactive are those of the source. No stated cut-off is given here; in the data, active means growth inhibition above about 70%; inactive means the rest.
# Columns and labels:
# [1] = NCI Yeast Anticancer Drug Screen. Data for the rad50 strain (AID 155);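 further: 0% = growth of vehicle-only cultures of the same strain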; details: S. cerevisiae rad50 strain growth inhibition; at 50.0 µM; active compounds read high
# Outline: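 Vehicle-treated cultures provide the reference for the growth inhibition reported for compound-exposed, repair-deficient yeast.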
# [2] = NCI Yeast Anticancer Drug Screen. Data for the mec2-1 strain (AID 157); details: S. cerevisiae mec2-1 strain, at 50.0 µM, active compounds read high
# Outline: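 Test agents were screened against the mec2-1 yeast strain, with defined DNA repair or cell cycle alteration. Growth was scored as inhibition against vehicle-only controls.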
# [3] = NCI Yeast Anticancer Drug Screen. Data for the sgs1 mgt1 strain (AID 161);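 further: 0% = growth of cultures given vehicle only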; details: S. cerevisiae sgs1 mgt1 strain, at 50.0 µM, active compounds read high
# Outline: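 Genetically altered yeast, compound exposure, growth inhibition relative to vehicle.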
# [4] = NCI Yeast Anticancer Drug Screen. Data for the cln2 rad14 strain (AID 165);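 further: 0% = growth equal to vehicle treated cultures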; details: S. cerevisiae cln2 rad14 strain, at 50.0 µM, active compounds read high
# Outline: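 Growth of compound-exposed yeast (cln2 rad14 genotype) measured and expressed as inhibition relative to vehicle.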
# [5] = NCI Yeast Anticancer Drug Screen. Data for the bub3 strain (AID 167); details: S. cerevisiae bub3 mutant strain, at 50.0 µM, active compounds read high
# Outline: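 Mutant yeast screening strain plus compound; vehicle-treated cultures serve as the 0% inhibition reference.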
# [6] = NCI Yeast Anticancer Drug Screen. Data for the mlh1 rad18 strain (AID 175); details: S. cerevisiae mlh1 rad18 strain growth inhibition; at 50.0 µM; active compounds read high
# Outline: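 In this whole-cell yeast screen, a strain with altered DNA damage repair is challenged with compound, and its growth is measured against matched vehicle-treated controls.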
SMILES,growth inhibition [1],growth inhibition [2],growth inhibition [3],growth inhibition [4],growth inhibition [5],growth inhibition [6]
CC(=O)NC(C)c1ccc2ccccc2c1 (configuration not stated),-5.4%,14.8%,1.8%,7.55%,-8.5%,11.4%
CCc1ccccc1OCC1CO1 (configuration not stated),10.9%,3.5%,11.2%,2.2%,-11.9%,18.2%
O=C(Nc1cccc(C(=O)Nc2ccc(S(=O)(=O)O)c3cc(S(=O)(=O)O)cc(S(=O)(=O)O)c23)c1)Nc1cccc(C(=O)Nc2cccc3c(S(=O)(=O)O)c(S(=O)(=O)O)cc(S(=O)(=O)O)c23)c1,-0.25%,7.2%,0.65%,47.9%,12.9%,13.7%
CNC1C(O)C(OC2C(N)CC(N)C(OC3OC(CN)C(O)C(O)C3O)C2O)OCC1(C)O (configuration not stated),27.1%,-17.1%,-12.7%,4.85%,9.9%,20.6%
O=P1(c2ccccc2)C(c2ccccc2)=CC=C1c1ccccc1,23.4%,9.8%,18.1%,6.6%,12.3%,31.2%
COc1ccc2c(c1)CCC1C2CCC2(C)C(=O)C(n3cnc4c(=S)nc[nH]c43)CC12 (configuration not stated),42.3%,24.4%,50%,34.5%,14.2%,51.8%
COc1cccc2c1C(=O)c1c(O)c3c(c(O)c1C2=O)CC(O)(C(C)=O)CC3O (configuration not stated),61.5%,12.5%,39%,17.1%,34.4%,50.5%
O=C(CC(C(=O)c1ccc(F)cc1)c1ccsc1)c1cccs1 (configuration not stated),13.8%,2.3%,26.8%,16.5%,8.5%,3%
N#Cc1c2c(c(=O)n3c1[nH]c1ccccc13)CCC2,-23.9%,11.4%,-15.6%,-3.25%,-1.6%,-8.2%
CC1=C2N3C[C@@H](n4c(=O)n(C)c(=O)n43)C23CCC1n1c(=O)n(C)c(=O)n13,-7.1%,-0.85%,17.9%,7%,-7.9%,-9.95%
C=CCN(CC=C)CCNc1cc(C)nc(/N=C(\N)Nc2ccc(Cl)c(Cl)c2)n1,94.7% (active),94.2% (active),96.8% (active),87% (active),94.7% (active),97.9% (active)
COc1ccc(N2CCN(CC(O)COc3ccc(C(=O)Cc4ccccc4)cc3)CC2)cc1 (configuration not stated),96.4% (active),96.8% (active),99% (active),86.6% (active),91% (active),96.7% (active)
CCCCn1c2nc(=O)n(C)c(=O)c-2cc2ccccc21,29%,16.7%,22.6%,-25.4%,17.8%,34.7%
NC(=O)C(=CNC(=S)Nc1ccc(S(N)(=O)=O)cc1)C(N)=O,-10.1%,-31.1%,-16.4%,2.9%,-10.4%,0.5%
CC(C)C(C(=O)O)N(C)C(=O)c1cnc2ccccc2n1 (configuration not stated),9.1%,-1.2%,-0.6%,22.9%,17.6%,-6.2%
COC(C)CCOC(=O)c1cccc(C)c1 (configuration not stated),9%,-6.8%,3.8%,-24%,24.8%,1.9%
CCC(=O)OC1(C(=O)OC)CCN(C)CC1,9.5%,2.95%,-0.9%,15.2%,17.8%,10.4%
CSc1nnc(CCC(=O)Nc2ccc(Cl)cc2Cl)o1,0.75%,12.5%,10.9%,10.3%,14.4%,-10.2%
C[Si](C)(C)CSC#N,-16.6%,6.45%,12.5%,4.65%,2.75%,11.5%

SMILES,growth inhibition [1],growth inhibition [2],growth inhibition [3],growth inhibition [4],growth inhibition [5],growth inhibition [6]
CCC[N+]1=C/c2ccccc2OC(=O)/C=C\1[O-],-36.9%,-11.3%,-14.1%,-8.95%,5.8%,-1.1%
O=C(O)/C=C/C1CCCCC1,26.4%,14.3%,3.95%,4.35%,-6.4%,21.2%
CC1(C)C2CC3OC3(C)C1C2 (configuration not stated),21.3%,-7%,12.4%,-55.9%,-19.9%,-10.8%
O=[N+]([O-])c1cccc2c(-c3nccc4c([N+](=O)[O-])cccc34)nccc12,-16.9%,-1.35%,-19.4%,-21.8%,-16.2%,-19%
Cc1ccc(C)c(NCc2ccccc2)c1,41.6%,20.1%,8.85%,-16.9%,36.9%,24.3%
O=C(NNCCO)C(O)C(O)C(O)C(O)CO (configuration not stated),-31.4%,7.15%,2.95%,5.25%,-4.7%,13.2%
CC(C)C1=CC2=CCC3C(C)(COC(=O)CSC(C)(C)C)CCCC3(C)C2CC1 (configuration not stated),14.2%,-2.25%,31.6%,18.6%,-1.9%,20.2%
CCOC(=O)C1=C2c3ccc4cc(OC)ccc4c3CCC2(C)C(=O)C1 (configuration not stated),-19.1%,15.5%,-2.55%,-21.1%,-11.2%,-21.1%
Cc1cc(C)cc(NC(=O)CCC(=O)C2CCC/C2=N\NC(=O)C(=O)NN)c1 (configuration not stated),3.95%,-2.7%,-20.6%,2.1%,5.2%,-6.8%
CCCCCOC(=O)c1cccc(C)c1,3.7%,10.5%,-5.2%,-4.7%,-1.65%,2.5%
CC(C)=CCC1=C(O)c2ccccc2C(=O)C1=O,16.6%,5.15%,14.2%,0.4%,-4.25%,13.1%
O=C(N/N=C/c1ccc(Cl)c([N+](=O)[O-])c1)C(O)(c1ccccc1)c1ccccc1,10.2%,-2.7%,12.4%,-4.45%,-1%,-19.1%
CCN(CC)CCC(CN(C)C)C(C)O (configuration not stated),-4.05%,4.05%,13.1%,-17.4%,-1.4%,8.75%
O=C1CCSC(=S)N1c1ccccc1,38.2%,4.8%,23.8%,-32.2%,-5.4%,27.1%
O=[N+]([O-])c1ccc(C=Nc2ccc3c(c2)Cc2ccccc2-3)cc1,-7.7%,-16.8%,9.9%,-20.1%,-16.4%,1.25%
COc1cccc(C(=O)NNC(=O)c2cccc(OC)c2)c1,-1.5%,-15.9%,-9.35%,9.55%,-1.9%,-1.85%
CSc1nc(C)c2c(n1)N(c1ccc(Cl)cc1)CC2,1.7%,-32.5%,-16.5%,-35.3%,-17.2%,-30.4%
Cc1ccc2[nH]c(=S)[nH]c(=S)c2c1,19.9%,5%,13.2%,-19.8%,-33.2%,36%
